DRD3 antagonist – blocks the human D3 dopamine receptor; D3R cells, DiscoveRx beta-arrestin luminescence, antagonist mode; active compounds read low; max response, negative = inhibition, %; hit rate 2.5% among 360,000; AID 652054; in the data active = max response below about -50%; inconclusive = no clear call, values can overlap the other calls
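Cells plated overnight at 1500 cells/well, then exposed to library compounds with dopamine controls for 90 minutes at 37 degrees C. DiscoveRx reagent added for 30–60 minutes at room temperature; luminescence read, quantitative HTS format.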
D1 antag – blocks dopamine activation of the human D1 receptor; hit rate 3.2% among 360,000; P21728; activity change, negative = inhibition, % at 10 µM; HEK293 TREx D1 cells, calcium flux, dopamine EC80; active compounds read low; AID 504652; in the data active = activity change below about -30%
Target sequence (P21728 whole entry, looked up): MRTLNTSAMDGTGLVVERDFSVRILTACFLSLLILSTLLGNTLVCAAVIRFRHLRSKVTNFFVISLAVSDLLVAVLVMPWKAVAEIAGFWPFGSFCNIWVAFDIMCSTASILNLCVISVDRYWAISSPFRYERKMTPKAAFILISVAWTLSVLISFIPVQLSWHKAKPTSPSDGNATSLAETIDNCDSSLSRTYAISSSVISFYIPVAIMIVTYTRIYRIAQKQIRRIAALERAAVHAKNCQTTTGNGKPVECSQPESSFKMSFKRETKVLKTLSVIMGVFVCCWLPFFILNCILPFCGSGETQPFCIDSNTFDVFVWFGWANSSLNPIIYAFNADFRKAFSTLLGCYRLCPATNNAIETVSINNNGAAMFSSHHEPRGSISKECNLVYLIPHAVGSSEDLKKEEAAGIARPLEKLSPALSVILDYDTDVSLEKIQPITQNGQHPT
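Tetracycline-induced HEK293 T-REx cells with force-coupled D1 receptor were loaded with a no-wash calcium dye. Compound was added after a 10 s baseline and read kinetically for 180 s; EC80 dopamine was then added and calcium flux followed another 180 s.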
D3 ag – agonists of human D3 dopamine receptor; P35462; D3R DiscoveRx beta-arrestin cells, luminescence, 90 min; max activation, %; hit rate 0.58% among 410,000; AID 652048; in the data active = max activation above about 30%
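Agonist mode: compounds and dopamine controls were applied to plated cells for 90 min at 37 degrees C after an overnight attachment at 1500 cells/well. Luminescent read-out followed 30 - 60 minutes at room temperature with DiscoveRx detection reagent.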
D1 PAM – human D1 dopamine receptor positive modulation; P21728; HEK293 TREx D1 cells, calcium flux, dopamine EC20 potentiation; potentiation, % at 10 µM; hit rate 0.036% among 360,000; AID 504651; in the data active = potentiation above about 30%
D1 agonist – agonists of human D1 dopamine receptor. HEK293 T-REx D1 cells, calcium flux, agonist mode. activation, % at 2 µM. hit rate 1% among 360,000; in the data active = activation above about 30%
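Inducible HEK293 T-REx D1 cells, force-coupled to calcium signalling, were plated at 4000 cells/well with tetracycline and held overnight at 30 C. After no-wash calcium dye loading, compound-evoked calcium rise over 180 s flagged agonists.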
Numbers stand for hits; - = inactive; ? = inconclusive; . = no result given; ! = repeats disagree. Compounds with a hit are over-represented: about 6% of the library has one in this group of screens.

SMILES	DRD3 antagonist	D1 antag	D3 ag	D1 PAM	D1 agonist
Cc1ccc(-n2cc(C(=O)OCc3ccc(Cl)cc3)c3ccccc3c2=O)cc1	.	-	-	-	-
CC(=O)c1c(C)[nH]c(C(=O)OCC(=O)Nc2ccc(Cl)c(S(=O)(=O)N(C)C)c2)c1C	-	-	-	-	-
C=CCC(NCc1ccccc1)c1ccco1 (centres undefined)	-	-56.8	-	-	-
CCN1C(=O)C(Cc2nc3ccccc3c(=O)n2-c2ccccc2)c2cc(Br)ccc21 (centres undefined)	.	-	-	-	-
CC1CC(C)CN(C(=O)CSc2nnc(N)s2)C1 (centres undefined)	-	-	-	-	-
COc1cccc(CN(Cc2ccco2)C(c2ccc(F)cc2)c2nnnn2C(C)(C)C)c1 (centres undefined)	?	-34.0	-	-	-
CCc1nn2c(-c3ccco3)ccnc2c1-c1ccccc1	.	-	-	-	-
CCN(CC)CCCNC(=O)c1cc2c(Cl)nc3ccccc3c2s1	-53.6	-	-	-	-
O=C(C1CCN(Cc2ccccc2)CC1)N1CCN(C/C=C/c2ccccc2)CC1	-54	-	-	-	-
Cc1cccc(CS(=O)(=O)c2ncc(Cl)c(C(=O)Nc3nnc(C(C)C)s3)n2)c1	-61.6	-	-	-	-
CC[C@H](CC[C@@H](C)[C@H]1CC[C@H]2[C@@H]3CC=C4C[C@@H](O)CC[C@]4(C)[C@H]3CC[C@]12C)C(C)C	.	.	-	.	.
COc1ccc(CC(=O)OCC(=O)c2ccc(OC)c(OC)c2)cc1	-	-31	-	-	-
OCCNCC(O)Cn1ccc2ccccc21 (centres undefined)	-52	-	-	-	-
O=[N+]([O-])c1ccc(NC(=S)N2CCc3ccccc3C2)cc1	-	-33	-	-	-
O=C1CCCN1c1ccc(CNS(=O)(=O)c2ccc(F)cc2)cc1	-57	-	-	-	-
O=C(Nc1cccc(Cl)c1)C1CCCN(S(=O)(=O)c2cnc[nH]2)C1 (centres undefined)	-	-	-	.	-
Cc1ccc(C(=O)OCC(=O)Nc2ccc3c(c2)OCO3)cc1S(=O)(=O)N1CCOCC1	-	-77	-	-	-
COc1ccc(NC(=O)C2CCN(c3cc(-c4ccccc4)nc4ncnn34)CC2)cc1OC	-	-	55	-	-
CCOc1ccc(NC(=O)CN(C)C(=O)c2ccc(=O)[nH]c2)cc1OCC	-	-77	-	-	-
O=C(/C=C/c1ccccc1Cl)c1ccccc(=O)c1O	-77.4	-	-	-	-
COc1ccc(C)cc1NC(=O)NC(C)c1ccncc1 (centres undefined)	-	-32	-	-	-
COc1ccc(/C=C(\C#N)C(=O)NCCc2ccccc2)cc1OCc1ccccc1	-	-	-	-	33
COCC1CCCN(Cc2nc(C(c3ccccc3)c3ccccc3)no2)C1 (centres undefined)	-	-	-	-	-
CCc1nc2ccc(C(=O)NC3CCN(Cc4ccccc4)CC3)cn2c1N(CC)Cc1cccc(Br)c1	-78	.	-	.	.
Cc1ccc(-c2nc(N)c3c(-c4ccc(C)cc4)nn(C(C)(C)C)c3n2)cc1	-	-46.3	-	-	-
SMILES	DRD3 antagonist	D1 antag	D3 ag	D1 PAM	D1 agonist
COc1cccc(CNC(=O)CCn2cccn2)c1	.	-	-	-	-
CC(C)COc1ccc(C(=O)N(Cc2ccc(N(C)C)cc2)Cc2ccco2)cc1	.	-	-	-	-
CCn1c(SCC(=O)Nc2ccc3c(c2)OCO3)nnc1-c1cnccn1	-	-31.6	-	-	-
Cc1ccccc1-n1cnc2cc(NCc3cccs3)ccc21	-	-37.4	-	-	-
COc1ccc(C)cc1NC(=O)CCN1CCN(c2ccccc2F)CC1	?	-45.1	34.2	-	-
Cc1ccc(-c2cc(-c3ccccc3)[nH]c(=S)c2C#N)cc1	-	-	-	-	-
OCCN1CCN(CC(O)COCCOc2ccc(Br)cc2)CC1 (centres undefined)	-	-	-	-	-
COc1cc(Cl)c(C)cc1NC(=O)c1nn(C)c2c1CSc1ccccc1-2	.	-	-	-	-
CCc1nnc(SCC(=O)Nc2ccc(N3CCOCC3)cc2)o1	-	-	-	-	-
Cc1ccc(Cl)cc1NC(=O)Cn1c(=O)n(Cc2ccccc2)c(=O)c2oc3ccccc3c21	.	-	-	-	-
COc1ccc(NC(=O)c2ccccn2)cc1S(=O)(=O)N1CCOCC1	?	-	-	-	-
CC(=O)N1CN(C2CCS(=O)(=O)C2)Cc2c1sc1c2CCCC1 (centres undefined)	-55.7	-	-	-	-
O=C1N(Cc2cccc(Cl)c2)C[C@@H]2C[C@@H](c3cccc4cccnc34)N3CCC[C@@]123	?	-	-	-	-
CCCCN(C)C(=O)c1cn(C)c2ccc(S(=O)(=O)N(C)C)cc2c1=O	-	-	-	-	-
Cc1ncc(CO)c(/C=N/Nc2ccc(C(F)(F)F)cn2)c1O	-73.7	-	-	-	-
COC(=O)Nc1ccc(S(=O)(=O)N2CCCc3ccccc32)cc1	-	-38.4	-	-	-
CC(OC(=O)c1ncc(Cl)c(Cl)c1Cl)C(=O)NC1(C#N)CCCCC1 (centres undefined)	-	-	-	-	-
CC(C)Sc1ncc(Cl)c(C(=O)N(Cc2ccc(N(C)C)cc2)C2CCS(=O)(=O)C2)n1 (centres undefined)	.	-	-	-	-
CCCN(CCC)C(=O)Cn1c(=O)n(-c2ccc(CC)cc2)c(=O)c2c3c(sc21)CCC3	.	-	-	-	-
CCC(=O)N1c2ccc(S(=O)(=O)N3CCN(c4ccc([N+](=O)[O-])cc4)CC3)cc2CC1C (centres undefined)	-	-	-	-	-
COCc1ccc(C(=O)N2CCCC(C(=O)c3cccc(C(F)(F)F)c3)C2)o1 (centres undefined)	-	-	-	-	-
COc1ccccc1Cn1c(/C=C/c2ccccc2)nc2ccccc21	-	-31.5	-	-	-
c1ccc(C2Nc3cccc4cccc(c34)N2)cc1	-	-	-	-	-
COCCn1c(C)cc(O)c(C(c2ccccc2OC)N2CCCCC2)c1=O (centres undefined)	.	-	-	-	-
COCCCNCCCCOc1ccc(Br)cc1Cl	-	-	-	-	-
SMILES	DRD3 antagonist	D1 antag	D3 ag	D1 PAM	D1 agonist
COC(=O)CN(C#N)c1nc(NC(C)C)nc(NC(C)C)n1	-	-	-	-	-
Cc1cc(C)nc(Nc2ccccc2Cl)n1	-69.8	-	-	-	-
O=c1c2c3c(sc2nc(NCCOCCO)n1Cc1ccco1)CCCCC3	-	-	-	-	-
O=C(Nc1ccncc1)Nc1cccc(Cl)c1	-	-	-	-	-
CCC(c1nnnn1-c1c(C)cccc1C)N1CCN(C/C=C/c2ccccc2)CC1 (centres undefined)	?	.	-	.	.
O=C(c1ccc(C(F)(F)F)cc1)C1CCCN(C(=O)Cn2cncn2)C1 (centres undefined)	-	-37.3	-	-	-
COC(=O)c1sccc1S(=O)(=O)N1CCN(c2ccccc2OC)CC1	.	-	-	-	-
Cn1c(C(=O)O)c(CC(=O)Nc2ccc(F)cc2F)c2ccccc21	-	-50	-	-	-
COc1ccc(C2CCCN2CC(O)COc2ccccc2C(C)C)cc1 (centres undefined)	?	-30.2	-	-	-
